Measured values taken from the supplement of paper PMC10037445.
Where “and” joins values, the source holds several entries; their conditions need not be identical. Equal entries are not always repeated. Whole data set: some 2,900 compounds, median “IRF Lucia reporter activity, fold change vs agonist alone” near 0.9, cut for the highest 2% near 2.8. The sample as a whole holds a higher share of the highest values than the screen did.

Tests used:
[1] = system: RAW-Dual; test: IRF Lucia reporter activity, fold change vs agonist alone; cytotoxicity flag (confluency mask): not cytotoxic; higher = enhanced IRF activity
Procedure, shortened: (§1)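 Library stock was pin-tooled at 50 nL into 384-well plates of RAW-Dual macrophages (50,000 cells/well, DMEM), followed 1 h later by a PRR agonist, and the cells were kept at 37 °C, 5% CO2. Supernatant collected after 20 hours was read for IRF by QuantiLuc luminescence and for NF-κB by QuantiBlue absorbance at 620 nm. Reporter activity is fold change over agonist-alone wells, and a well counted as cytotoxic when its IncuCyte confluency was below 70% of agonist controls in both mask sets.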

[2] = system: RAW-Dual; test: IRF Lucia reporter activity, fold change vs agonist alone; higher = enhanced IRF activity; settings: agonist: MPLA (TLR4) […]
Procedure, shortened: as §1

[3] = system: RAW-Dual; test: IRF Lucia reporter activity, fold change vs agonist alone; cytotoxicity flag (confluency mask): cytotoxic (confluency <70% of control); higher = enhanced IRF activity
Procedure, shortened: as §1

[4] = agonist: 3'3'-cGAMP (STING) 10 ug/mL
[5] = library stock concentration (final ~1000-fold dilution): 10 mM, cytotoxicity flag (confluency mask): not cytotoxic
[6] = library stock concentration (final ~1000-fold dilution): 10 mM water, cytotoxicity flag (confluency mask): not cytotoxic

CC(C)CCn1c(CN2CCN(C(=O)C3CC3)CC2)nc2c1c(=O)n(C)c(=O)n2C (library stock concentration (final ~1000-fold dilution): 10 mM)
IRF Lucia reporter activity [1, 4]: 0.987
IRF Lucia reporter activity ([1]; agonist: LPS (TLR4) 0.1 ug/mL): 0.989

CC(C)N(CCC(c1ccccc1)c1cc(CO)ccc1O)C(C)C (stereo not drawn) (library stock concentration (final ~1000-fold dilution): 10 mM)
IRF Lucia reporter activity [1, 4]: 0.857
IRF Lucia reporter activity ([1]; agonist: LPS (TLR4) 0.1 ug/mL): 0.982

CN1CCC(CNc2ccc3ncc(-c4cccc(OC(F)(F)F)c4)n3n2)CC1
IRF Lucia reporter activity [2, 5]: 1.07

CN1CCC(COc2cnc(-c3cccc(Cn4nc(-c5cccc(C#N)c5)ccc4=O)c3)nc2)CC1 (library stock concentration (final ~1000-fold dilution): 10 mM)
IRF Lucia reporter activity [1, 4]: 0.676
IRF Lucia reporter activity ([1]; agonist: LPS (TLR4) 0.1 ug/mL): 3.96

CN1CCC(COc2cnc(-c3cccc(Cn4nc(-c5cccc(C#N)c5)ccc4=O)c3)nc2)CC1
IRF Lucia reporter activity [2, 5]: 1.37

CN1CCC(CNc2ccc3ncc(-c4cccc(OC(F)(F)F)c4)n3n2)CC1 (library stock concentration (final ~1000-fold dilution): 10 mM)
IRF Lucia reporter activity [1, 4]: 1.03
IRF Lucia reporter activity ([1]; agonist: LPS (TLR4) 0.1 ug/mL): 0.089

CC(C)N(CCC(c1ccccc1)c1cc(CO)ccc1O)C(C)C (stereo not drawn)
IRF Lucia reporter activity [2, 5]: 0.986

CCCC1CC(C(=O)NC(C(C)Cl)C2OC(SC)C(OP(=O)(O)O)C(O)C2O)N(C)C1 (stereo not drawn)
IRF Lucia reporter activity [2, 6]: 1.42

CCCC1CC(C(=O)NC(C(C)Cl)C2OC(SC)C(OP(=O)(O)O)C(O)C2O)N(C)C1 (stereo not drawn) (library stock concentration (final ~1000-fold dilution): 10 mM water)
IRF Lucia reporter activity [1, 4]: 1.23
IRF Lucia reporter activity ([1]; agonist: LPS (TLR4) 0.1 ug/mL): 0.95

CCOC(=O)C1=C(COCCN)NC(C)=C(C(=O)OC)C1c1ccccc1Cl (stereo not drawn) (library stock concentration (final ~1000-fold dilution): 10 mM)
IRF Lucia reporter activity [3, 4]: 0.715 and 0.401
IRF Lucia reporter activity ([3]; agonist: LPS (TLR4) 0.1 ug/mL): 2.55 and 2.72

CCOC(=O)C1=C(COCCN)NC(C)=C(C(=O)OC)C1c1ccccc1Cl.O=S(=O)(O)c1ccccc1 (stereo not drawn) (library stock concentration (final ~1000-fold dilution): 10 mM)
IRF Lucia reporter activity [3, 4]: 1.02
IRF Lucia reporter activity ([3]; agonist: LPS (TLR4) 0.1 ug/mL): 3.19

CCCC(=O)OCOC(=O)C1=C(C)NC(C)=C(C(=O)OC)C1c1cccc(Cl)c1Cl (stereo not drawn)
IRF Lucia reporter activity [2, 5]: 0.992

CCCC(=O)OCOC(=O)C1=C(C)NC(C)=C(C(=O)OC)C1c1cccc(Cl)c1Cl (stereo not drawn) (library stock concentration (final ~1000-fold dilution): 10 mM)
IRF Lucia reporter activity [1, 4]: 1.02
IRF Lucia reporter activity ([1]; agonist: LPS (TLR4) 0.1 ug/mL): 0.873

COC(=O)C1=C(C)NC(C)=C(C(=O)OC)C1c1ccccc1[N+](=O)[O-] (library stock concentration (final ~1000-fold dilution): 10 mM)
IRF Lucia reporter activity [1, 4]: 0.606
IRF Lucia reporter activity ([1]; agonist: LPS (TLR4) 0.1 ug/mL): 0.554

CCOC(=O)C1=C(C)NC(C)=C(C(=O)OC)C1c1cccc(Cl)c1Cl (stereo not drawn)
IRF Lucia reporter activity [2, 5]: 1.08

COC(=O)C1=C(C)NC(C)=C(C(=O)OCC(C)C)C1c1ccccc1[N+](=O)[O-] (stereo not drawn) (library stock concentration (final ~1000-fold dilution): 10 mM)
IRF Lucia reporter activity [1, 4]: 0.585
IRF Lucia reporter activity ([1]; agonist: LPS (TLR4) 0.1 ug/mL): 0.872

COC(=O)C1=C(C)NC(C)=C(C(=O)OCC(C)C)C1c1ccccc1[N+](=O)[O-] (stereo not drawn)
IRF Lucia reporter activity [2, 5]: 0.508

CCOC(=O)C1=C(C)NC(C)=C(C(=O)OC)C1c1cccc(Cl)c1Cl (stereo not drawn) (library stock concentration (final ~1000-fold dilution): 10 mM)
IRF Lucia reporter activity [1, 4]: 1.31
IRF Lucia reporter activity ([1]; agonist: LPS (TLR4) 0.1 ug/mL): 1.17

CCOC(=O)C1=C(COCCN)NC(C)=C(C(=O)OC)C1c1ccccc1Cl.O=S(=O)(O)c1ccccc1 (stereo not drawn)
IRF Lucia reporter activity ([2]; library stock concentration (final ~1000-fold dilution): 10 mM, cytotoxicity flag (confluency mask): cytotoxic (confluency <70% of control)): 3.36

COC(=O)C1=C(C)NC(C)=C(C(=O)OC)C1c1ccccc1[N+](=O)[O-]
IRF Lucia reporter activity [2, 5]: 0.406

Cc1cccc(Nc2nc(NC3CCCCC3N)ncc2C(N)=O)c1.Cl.Cl (stereo not drawn) (library stock concentration (final ~1000-fold dilution): 10 mM)
IRF Lucia reporter activity [3, 4]: 0.0182
IRF Lucia reporter activity ([3]; agonist: LPS (TLR4) 0.1 ug/mL): 0.0241

CS(=O)(=O)O.Cc1ccc(N(CC2=NCCN2)c2cccc(O)c2)cc1
IRF Lucia reporter activity [2, 5]: 0.907

CS(=O)(=O)O.Cc1ccc(N(CC2=NCCN2)c2cccc(O)c2)cc1 (library stock concentration (final ~1000-fold dilution): 10 mM)
IRF Lucia reporter activity [1, 4]: 0.803
IRF Lucia reporter activity ([1]; agonist: LPS (TLR4) 0.1 ug/mL): 0.89

C[N+](C)(C)NCCC(=O)O
IRF Lucia reporter activity [2, 6]: 1.25

C[N+](C)(C)NCCC(=O)O (library stock concentration (final ~1000-fold dilution): 10 mM water)
IRF Lucia reporter activity [1, 4]: 1.05
IRF Lucia reporter activity ([1]; agonist: LPS (TLR4) 0.1 ug/mL): 0.979

C[C@@H]1O[C@@H](O[C@H]2C(=O)c3c(O)cc(O)cc3O[C@@H]2c2ccc(O)cc2)[C@H](O)[C@H](O)[C@H]1O (library stock concentration (final ~1000-fold dilution): 10 mM)
IRF Lucia reporter activity [1, 4]: 0.228
IRF Lucia reporter activity ([1]; agonist: LPS (TLR4) 0.1 ug/mL): 1.17

COc1nc2ccc(Br)cc2cc1C(c1ccccc1)C(O)(CCN(C)C)c1cccc2ccccc12.O=C(O)/C=C/C(=O)O (stereo not drawn) (library stock concentration (final ~1000-fold dilution): 10 mM)
IRF Lucia reporter activity [1, 4]: 0.888
IRF Lucia reporter activity ([1]; agonist: LPS (TLR4) 0.1 ug/mL): 0.812
